Values joined by “and” are separate entries in the source; they are usually repeats but may differ in a detail not shown here. Identical values can stand only once. Results filed as inconclusive are left out. More than one record can exist for a structure, and the calls need not agree. Active and inactive are the calls of the source. The calls were made as follows, unless noted: active = hit-call score of the fitted dose curve at least 0.9, where 1 is the maximum; inactive = score below 0.9.
How the values were obtained:
[1] = read-out: Monocyte Chemoattractant Protein-1 (MCP1), CCL2 (gene 6347); experiment: BSK_LPS_MCP1: BioMAP Diversity Plus: LPS Assay for Monocyte Chemoattractant Protein-1 (MCP1) Biomarker Activity (AID 2283081); details: primary human HUVEC with PBMC; actives raise or lower the signal;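 as to AC50: secreted MCP-1 protein quantified by ELISA in culture supernatant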
How it was run: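 Human umbilical vein endothelial cells co-cultured with PBMC, LPS-stimulated; secreted MCP-1 measured by ELISA 24 h after compound addition. Bidirectional curve fitting against DMSO baseline; SRB total-protein staining in parallel cultures for cytotoxicity.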

[2] = BSK_LPS_PGE2: BioMAP Diversity Plus: LPS Assay for Prostaglandin E2 (PGE2) Biomarker Activity (AID 2283082); details: primary human HUVEC with PBMC; actives raise or lower the signal;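 as to AC50: secreted prostaglandin E2 measured by ELISA in LPS-stimulated co-culture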
How it was run: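 HUVEC plus PBMC co-culture stimulated with LPS; secreted PGE2 quantified by ELISA 24 h after chemical dosing. Activity fitted bidirectionally against DMSO as negative control and baseline; parallel SRB total-protein staining served as cytotoxicity check.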

[3] = read-out: Macrophage colony-stimulating factor (MCSF), CSF1 (gene 1435); experiment: BSK_LPS_MCSF: BioMAP Diversity Plus: LPS Assay for Macrophage colony-stimulating factor (MCSF) Biomarker Activity (AID 2283083); details: primary human HUVEC with PBMC; actives raise or lower the signal
How it was run: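 HUVEC–PBMC co-culture, M-CSF measured by ELISA 24 h after chemical dosing. Fitted in both directions relative to DMSO as negative control; overt cytotoxicity assessed by SRB total-protein staining in parallel cultures.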

[4] = read-out: Tissue Factor, F3 (gene 2152); experiment: BSK_LPS_TissueFactor: BioMAP Diversity Plus: LPS Assay for Tissue Factor Biomarker Activity (AID 2283084); details: primary human HUVEC with PBMC; actives raise or lower the signal
How it was run: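 Human umbilical vein endothelial cells co-cultured with PBMC were dosed with compound. Cell-surface CD142 was measured by ELISA 24 h later. Activity was fitted bidirectionally against DMSO, with SRB total-protein staining in parallel cultures for cytotoxicity.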

[5] = read-out: Tumor necrosis factor (Homo sapiens) (UniProt P01375); experiment: BSK_LPS_TNFa: BioMAP Diversity Plus: LPS Assay for Tumour Necrosis Factor alpha (TNFa) Biomarker Activity (AID 2283085); details: primary human HUVEC with PBMC; actives raise or lower the signal
How it was run: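 Human umbilical vein endothelial cells co-cultured with PBMC were exposed to test chemical and TNFa measured by ELISA 24 h after dosing. Bidirectional curve fitting was done relative to DMSO as negative control and baseline.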

[6] = read-out: Vascular cell adhesion molecule 1 (VCAM1), VCAM1 (gene 7412); experiment: BSK_LPS_VCAM1: BioMAP Diversity Plus: LPS Assay for Vascular cell adhesion molecule 1 (VCAM1) Biomarker Activity (AID 2283086); details: primary human HUVEC with PBMC; actives raise or lower the signal
How it was run: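 Human umbilical vein endothelial cells co-cultured with peripheral blood mononuclear cells under LPS stimulation were exposed to test chemical for 24 h. VCAM-1 levels were then measured by ELISA, with bidirectional curve fitting relative to DMSO as negative control and baseline.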

CD38, CD38 (gene 952) = experiment: BSK_SAg_CD38: BioMAP Diversity Plus: SAg Assay for CD38 Biomarker Activity (AID 2283087); details: primary human HUVEC with PBMC; actives raise or lower the signal
How it was run: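 Fluorescence ELISA of cell-surface CD38 served as the read-out, with either increase or decrease fitted against DMSO controls. Cells were a human umbilical vein endothelium plus PBMC co-culture under SEB/TSST-1 stimulation, measured 24 h after dosing.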

CD40, CD40 (gene 958) = experiment: BSK_SAg_CD40: BioMAP Diversity Plus: SAg Assay for CD40 Biomarker Activity (AID 2283088); details: primary human HUVEC with PBMC; actives raise or lower the signal
How it was run: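 HUVEC plus PBMC co-culture, superantigen-activated, with CD40 read by ELISA 24 h after dosing. Curves fitted in both directions against DMSO. Overt cytotoxicity checked by parallel SRB total-protein staining.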

CD69, CD69 (gene 969) = experiment: BSK_SAg_CD69: BioMAP Diversity Plus: SAg Assay for CD69 Biomarker Activity (AID 2283089); details: primary human HUVEC with PBMC; actives raise or lower the signal;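 as to AC50: cell surface CD69 protein quantified by ELISA with fluorescence detection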
How it was run: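 ELISA, fluorescence read-out: CD69 on human umbilical vein endothelial cell + PBMC co-culture, 24 h post-dosing. Gain or loss of signal fitted bidirectionally against DMSO baseline.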

[7] = read-out: Monocyte Chemoattractant Protein-1 (MCP1), CCL2 (gene 6347); experiment: BSK_SAg_MCP1: BioMAP Diversity Plus: SAg Assay for Monocyte Chemoattractant Protein-1 (MCP1) Biomarker Activity (AID 2283090); details: primary human HUVEC with PBMC; actives raise or lower the signal
How it was run: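 MCP-1 levels in the endothelial–PBMC SAg co-culture were quantified by ELISA at 24 h post-dosing; both increases and decreases versus DMSO scored. Cytotoxicity monitored by SRB total protein in parallel cultures.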

[8] = read-out: E-selectin (Homo sapiens) (UniProt P16581); experiment: BSK_SAg_Eselectin: BioMAP Diversity Plus: SAg Assay for Eselectin Biomarker Activity (AID 2283091); details: primary human HUVEC with PBMC; actives raise or lower the signal
How it was run: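 Human umbilical vein endothelial cells co-cultured with peripheral blood mononuclear cells, SAg system. E-selectin is measured by ELISA 24 h after dosing and fitted bidirectionally against DMSO. Cytotoxicity is checked by SRB staining of parallel cultures.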

[9] = read-out: Monokine induced gamma interferon (MIG), CXCL9 (gene 4283); experiment: BSK_SAg_MIG: BioMAP Diversity Plus: SAg Assay for Monokine induced gamma interferon (MIG) Biomarker Activity (AID 2283092); details: primary human HUVEC with PBMC; actives raise or lower the signal
How it was run: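 ELISA readout of MIG/CXCL9; primary human umbilical vein endothelial cells co-cultured with peripheral blood mononuclear cells; 24 h post-dose; gain/loss fit vs DMSO baseline.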

[10] = BSK_SAg_PBMCCytotoxicity: PBMC Cytotoxicity Assessment in the BioMAP Diversity Plus: SAg Assay (AID 2283093); details: primary human HUVEC with PBMC;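 also: PBMC viability measured as Alamar Blue reduction fluorescence at 546/580 nm; fitted both ways against DMSO so a hit may be loss or gain of signal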;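 as to AC50: PBMC superantigen activated with SEB plus TSST-1 one hour after compound addition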
How it was run: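 Compound added to 75,000 PBMC/well for 1 h; SEB and TSST-1 then added at 20 ng/mL final each; 90 h incubation; Alamar Blue 6 h; read 546/580 nm ex/em. Activity fitted bidirectionally relative to DMSO baseline.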

[11] = read-out: Interleukin-8 (IL8), CXCL8 (gene 3576); experiment: BSK_SAg_IL8: BioMAP Diversity Plus: SAg Assay for Interleukin-8 (IL8) Biomarker Activity (AID 2283094); details: primary human HUVEC with PBMC; actives raise or lower the signal
How it was run: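 Human umbilical vein endothelial cells co-cultured with peripheral blood mononuclear cells; IL-8 measured by ELISA 24 h after chemical dosing. Bidirectional concentration-response fitting used DMSO as negative control and activity baseline.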

[12] = BSK_SAg_SRB: Viability Assessment in the BioMAP Diversity Plus: SAg Assay (AID 2283096); details: primary human HUVEC with PBMC;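 also: cells read one day after compound addition; hits may be either gain or loss of signal compared with DMSO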
How it was run: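 Total protein by sulforhodamine B staining, 24 h after dosing, in HUVEC–PBMC co-culture; DMSO-referenced bidirectional fitting.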

[13] = BSK_SAg_Proliferation: Cell Proliferation Assessment in the BioMAP Diversity Plus: SAg Assay (AID 2283095); details: primary human HUVEC with PBMC;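 also: relative cell number as total protein by SRB absorbance in sub-confluent culture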
How it was run: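 Human umbilical vein endothelial cells co-cultured with peripheral blood mononuclear cells; total protein measured by sulforhodamine B staining (0.1% SRB after 10% TCA fixation), absorbance at 560 nm, at 96 h. Bidirectional fit against DMSO baseline.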

[14] = molecular target: human CYP2D6, CYP2D6 (gene 1565) (UniProt P10635); experiment: NVS_ADME_hCYP2D6: NovaScreen (NVS) CYP450-related Enzyme Activity (ADME) Assay for human CYP2D6 (AID 2283107; active = hit-call score of the fitted dose curve at least 0.9, where 1 is the maximum)
Sequence of human CYP2D6, CYP2D6 (gene 1565) (P10635 whole entry, looked up): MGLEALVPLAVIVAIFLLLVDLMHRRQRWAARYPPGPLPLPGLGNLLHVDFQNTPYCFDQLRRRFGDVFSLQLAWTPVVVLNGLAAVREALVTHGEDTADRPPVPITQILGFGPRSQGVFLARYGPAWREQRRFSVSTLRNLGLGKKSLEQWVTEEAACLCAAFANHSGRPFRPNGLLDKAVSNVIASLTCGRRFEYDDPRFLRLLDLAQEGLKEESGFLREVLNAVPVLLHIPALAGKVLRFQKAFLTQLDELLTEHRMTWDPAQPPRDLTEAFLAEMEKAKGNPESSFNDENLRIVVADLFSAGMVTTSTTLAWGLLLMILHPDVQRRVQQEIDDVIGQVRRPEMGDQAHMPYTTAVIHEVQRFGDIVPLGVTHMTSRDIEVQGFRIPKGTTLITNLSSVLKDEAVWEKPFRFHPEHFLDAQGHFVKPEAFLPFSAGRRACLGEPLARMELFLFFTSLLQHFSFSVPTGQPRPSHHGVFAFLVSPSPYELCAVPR
How it was run: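 Cell-free assay using recombinant human CYP2D6 expressed in insect cells, with a fluorogenic substrate read after 1 h. Primary screen in duplicate at 10 uM; actives followed up in concentration series. Loss of signal fitted relative to acetonitrile.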

[15] = molecular target: human CYP2C9, CYP2C9 (gene 1559) (UniProt P11712); experiment: NVS_ADME_hCYP2C9: NovaScreen (NVS) CYP450-related Enzyme Activity (ADME) Assay for human CYP2C9 (AID 2283108; active = hit-call score of the fitted dose curve at least 0.9, where 1 is the maximum)
Sequence of human CYP2C9, CYP2C9 (gene 1559) (P11712 whole entry, looked up): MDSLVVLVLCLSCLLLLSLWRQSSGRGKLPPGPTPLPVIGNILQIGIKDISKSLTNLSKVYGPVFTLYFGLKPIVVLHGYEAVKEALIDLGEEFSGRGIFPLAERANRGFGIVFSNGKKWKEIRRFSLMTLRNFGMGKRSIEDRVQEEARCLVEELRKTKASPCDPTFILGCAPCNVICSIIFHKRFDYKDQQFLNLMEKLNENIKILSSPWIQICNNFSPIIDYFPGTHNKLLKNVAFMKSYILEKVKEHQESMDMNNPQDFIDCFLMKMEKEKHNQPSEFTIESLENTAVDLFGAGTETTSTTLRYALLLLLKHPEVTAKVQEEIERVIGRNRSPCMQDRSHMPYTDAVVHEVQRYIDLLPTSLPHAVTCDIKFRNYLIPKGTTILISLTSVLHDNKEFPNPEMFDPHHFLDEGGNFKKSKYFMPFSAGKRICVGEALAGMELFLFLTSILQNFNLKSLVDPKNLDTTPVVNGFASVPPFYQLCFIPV
How it was run: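 Fluorescence readout of CYP2C9 activity (SF9-expressed human enzyme) at 0.75 h. The primary screen used 10 uM in duplicate, with concentration-response follow-up for actives; acetonitrile was the negative control.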

Measured: AC50

Sequence of E-selectin (Homo sapiens) (P16581 whole entry, looked up): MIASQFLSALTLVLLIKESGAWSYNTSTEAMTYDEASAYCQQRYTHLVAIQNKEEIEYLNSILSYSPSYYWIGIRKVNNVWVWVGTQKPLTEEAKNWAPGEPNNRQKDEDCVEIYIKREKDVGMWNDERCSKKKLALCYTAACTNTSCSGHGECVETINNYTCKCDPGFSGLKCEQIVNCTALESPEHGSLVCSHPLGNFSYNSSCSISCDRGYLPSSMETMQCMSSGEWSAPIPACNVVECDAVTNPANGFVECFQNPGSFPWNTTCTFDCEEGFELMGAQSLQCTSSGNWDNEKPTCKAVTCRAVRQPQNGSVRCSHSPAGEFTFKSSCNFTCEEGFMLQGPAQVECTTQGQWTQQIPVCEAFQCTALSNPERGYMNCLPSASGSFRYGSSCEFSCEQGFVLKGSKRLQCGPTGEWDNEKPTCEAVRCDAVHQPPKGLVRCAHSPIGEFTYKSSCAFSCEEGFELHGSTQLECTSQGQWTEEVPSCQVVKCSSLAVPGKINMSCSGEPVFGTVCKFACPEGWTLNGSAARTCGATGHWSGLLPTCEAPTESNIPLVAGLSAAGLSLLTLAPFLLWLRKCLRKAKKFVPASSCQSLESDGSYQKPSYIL
Sequence of Tumor necrosis factor (Homo sapiens) (P01375 whole entry, looked up): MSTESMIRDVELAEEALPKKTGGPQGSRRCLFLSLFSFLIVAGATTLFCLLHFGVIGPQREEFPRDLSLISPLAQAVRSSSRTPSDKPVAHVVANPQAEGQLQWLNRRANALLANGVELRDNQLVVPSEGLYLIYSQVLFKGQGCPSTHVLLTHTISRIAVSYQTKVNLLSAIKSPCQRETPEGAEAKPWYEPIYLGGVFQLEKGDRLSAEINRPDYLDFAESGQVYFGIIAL

CCN(CCO)S(=O)(=O)C(F)(F)C(F)(F)C(F)(F)C(F)(F)C(F)(F)C(F)(F)C(F)(F)C(F)(F)F
inactive: [1] | [2] | [3] | [5] | CD69, CD69 (gene 969) | [8] | [9] | [11]
active: [1] 21.8 µM | [3] 7.7 µM | [4] 10.8 µM and 15 µM | [6] 30 µM and 35.9 µM | CD38, CD38 (gene 952) 35.9 µM and 29.9 µM | CD40, CD40 (gene 958) 22.8 µM and 46 µM | CD69, CD69 (gene 969) 9.85 µM | [7] 18.8 µM and 18.3 µM | [10] 39.9 µM and 22.9 µM | [12] 30 µM and 27.9 µM

Cc1cnccn1
not listed: CD38, CD38 (gene 952) | [11] | [14] | [15]
inactive: all other assays above

O=C1c2c(O)ccc(Nc3ccc(CCO)cc3)c2C(=O)c2c([N+](=O)[O-])ccc(O)c21
inactive: [5] | [7] | [8] | [12]
active: [1] 20 µM | [2] 29.4 µM | [3] 7.53 µM | [4] 3.97 µM | [6] 20 µM | CD40, CD40 (gene 958) 25.9 µM | CD69, CD69 (gene 969) 14.2 µM | [9] 33.7 µM | [10] 9.47 µM | [13] 20 µM | [14] 5 µM

CCOC(C=C(C)CCC=C(C)C)OCC
active: [1] 20 µM | [3] 33.1 µM | [4] 30.5 µM | [6] 31.7 µM | CD40, CD40 (gene 958) 3.97 µM
not listed: CD38, CD38 (gene 952) | [11] | [13] | [14] | [15]
inactive: all other assays above

CC(C)=CCCC(C)O (stereo not given)
inactive: [14] | [15]

C=CC(=O)OCC(F)(F)C(F)(F)C(F)(F)COC(=O)C=C
active: [1] 18.8 µM and 16.1 µM | [2] 8.09 µM and 8.04 µM | [3] 14.9 µM and 8.27 µM | [4] 21.9 µM and 20.2 µM | [5] 14.9 µM and 15.7 µM | [6] 15.1 µM and 8.51 µM | CD40, CD40 (gene 958) 16.3 µM and 12.2 µM | CD69, CD69 (gene 969) 8.7 µM and 8.29 µM | [7] 22.5 µM and 14 µM | [8] 8.53 µM and 9.25 µM | [9] 19.3 µM and 18.6 µM | [10] 14.2 µM and 12.8 µM | [12] 43.7 µM and 45.6 µM

Source: PubChem BioAssay (EPA / NIEHS)
